Only some compounds are listed: those with a hit (about 7.9% of all), similar ones and a draw of the others.
M1 ag = M1 muscarinic receptor agonism; CHO-M1 cells, Fluo-4 calcium fluorescence, agonist mode; active compounds read high; AID 626; B-score at 10 µM; 64,000 tested, 3% active;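 active = fluorescence rise, raw or as B-score row- and column-corrected plate score, outside the 99.7% band of its plate's samples, either direction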
Her2 expr inh = Her2 kinase expression inhibition; P04626; 65,000 tested, 0.69% active; SKBR-3 HER2 protein level, AlphaScreen, 18-24 h; active compounds read low; HER2 level % of control, % at 10 µM;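 active = HER2 level under 5% of the carrier-only control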;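 note: lower value means stronger loss of Her2 protein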
Cav32 inh = inhibitors of human Cav3.2 T-type calcium channel; O95180; Cav3.2-expressing cells, Fluo-4 calcium fluorescence FDSS; active compounds read low; B-score at 10 µM; 100,000 tested, 4% active;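 active = single-dose well whose peak fluorescence ratio is a statistical outlier from its plate by either plate-standardised score or position-corrected B-score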
M1 antagonist = blocks the rat M1 muscarinic receptor response to acetylcholine; P08482; CHO-M1 cells, Fluo-4 calcium, ACh EC80 antagonist mode; active compounds read low; B-score at 10 µM; 64,000 tested, 3.4% active; AID 628;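 active = calcium fluorescence response, raw or row-and-column corrected B-score, differing from the plate sample mean either way at a set confidence level, mostly lower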
Target sequence (P08482 whole entry, looked up): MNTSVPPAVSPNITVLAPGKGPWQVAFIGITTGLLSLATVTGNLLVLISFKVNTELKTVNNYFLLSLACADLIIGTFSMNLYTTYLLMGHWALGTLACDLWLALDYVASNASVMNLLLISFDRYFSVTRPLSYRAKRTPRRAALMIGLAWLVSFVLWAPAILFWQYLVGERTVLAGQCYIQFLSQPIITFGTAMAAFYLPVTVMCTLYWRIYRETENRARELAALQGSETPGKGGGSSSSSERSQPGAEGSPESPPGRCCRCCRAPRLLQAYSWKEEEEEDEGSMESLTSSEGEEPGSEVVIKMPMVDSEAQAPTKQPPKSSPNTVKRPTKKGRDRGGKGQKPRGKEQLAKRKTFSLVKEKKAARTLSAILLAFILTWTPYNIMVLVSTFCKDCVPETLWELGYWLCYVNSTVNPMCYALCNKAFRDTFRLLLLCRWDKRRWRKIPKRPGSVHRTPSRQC
PLAP activator = activators of human placental alkaline phosphatase; P05187; activation fold at 20 µM; purified PLAP enzyme, luminescent substrate read-out; active compounds read high; 96,000 tested, 1.2% active; AID 696; in the data active = activation fold above about 2
M1 antag confirm = confirmation of rat M1 muscarinic receptor antagonists; 1,700 tested, 43% active; shares compounds with M1 antagonist; calcium response (max-min fluorescence) at 10 µM; AID 677; CHO-M1 cells, Fluo-4 calcium, ACh EC80 antagonism; active compounds read low;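 active = calcium response below the same-plate mean of wells given acetylcholine alone at its 80%-effect dose, minus 3 SD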
mGluR4 antag = acts on human mGluR4 in M1 antagonist selectivity test | 1,700 tested, 0.9% active | CHO-mGluR4 calcium flux, Fluo-4 fluorescence, glutamate EC80; active compounds read low | shares compounds with M1 antagonist | AID 678 | fluorescence response (max-min) at 10 µM;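 active = fluorescence response below the plate's average for near-maximal glutamate wells, less 3 SD of those wells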;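 note: raw unnormalized fluorescence span taken in the window right after glutamate addition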
Of the large screens only hits and unclear results are named; the others gave an inactive call (follow-up assays come after a bar, where shown).

CCOCCCNCC(=O)N1CCN(S(=O)(=O)c2ccc(C)cc2)CC1	none
O=C1c2ccccc2S(=O)(=O)c2cc(C(=O)N3CCC(N4CCCC4)CC3)ccc21	none (no result: M1 ag, Her2 expr inh, M1 antagonist, PLAP activator)
CCOC(=O)c1cnn(-c2ncnc3sc4c(c23)CCC4)c1N	M1 antagonist -2.69 | M1 antag confirm inactive | mGluR4 antag inactive
CCOC(=O)C1CCCN(C(=O)c2cn(CC)c3ccc(S(=O)(=O)N4CCCC4)cc3c2=O)C1 (centres undefined)	none
CCS(=O)(=O)NCCc1cc2c(OC)ccc(OC)c2[nH]c1=O	none (no result: PLAP activator)
CC(CN(C)Cc1ccccc1)OC(=O)c1ccc2c(c1)OCCO2 (centres undefined)	M1 antagonist -3.2 | M1 antag confirm 323 | mGluR4 antag inactive
CCCOc1ccc2oc(=O)c3c(c2c1)CCCN3C(=O)CN(C)Cc1ccccc1	M1 antagonist -6.5 | M1 antag confirm 386 | mGluR4 antag inactive
O=C(Cn1ccc2ccccc2c1=O)N1CCN(Cc2ccc3c(c2)OCO3)CC1	M1 antagonist -2.81 | M1 antag confirm inactive | mGluR4 antag inactive
CC(NC(=O)c1cc2sccc2n1C)c1ccc2c(c1)OCCO2 (centres undefined)	none (no result: Cav32 inh)
COc1ccc(C2(C)NC(=O)N(CC(=O)NCCC3=CCCCC3)C2=O)cc1OC (centres undefined)	none (no result: M1 ag, Her2 expr inh, M1 antagonist)
O=C(O)C1CCN(S(=O)(=O)/C=C/c2ccccc2)CC1	none (no result: M1 ag, Her2 expr inh, M1 antagonist)
COCCNc1nc(SCC(=O)N2CCN(c3ccccc3OC)CC2)nc2ccccc12	M1 antagonist -3.43 (no result: Cav32 inh) | M1 antag confirm 503 | mGluR4 antag inactive
Cc1ccc(C)c(NS(=O)(=O)c2cc(C(=O)NCCC3=CCCCC3)ccc2C)c1	none (no result: M1 ag, Her2 expr inh, M1 antagonist)
O=C(Cn1cc(/C=N/O)c2ccccc21)N1CCOCC1	M1 antagonist -2.2 | M1 antag confirm inactive | mGluR4 antag inactive
COc1ccc(CCN(Cc2cc3cccc(C)c3[nH]c2=O)C(=O)NC2CCCCC2)cc1OC	none (no result: M1 ag, Her2 expr inh, M1 antagonist)
N#Cc1ccccc1NCc1ccccc1	none
CCOC(=O)c1c(NC(=O)CSc2nnc(-c3ccccc3)n2CC)sc(C(C)=O)c1C	M1 antagonist -1.2 | M1 antag confirm inactive | mGluR4 antag inactive
CC(=O)Nc1nc(CC(C)C)cc(-c2ccco2)c1C#N	none
CC(C1CC1)N(C(=O)c1ccccc1O)c1ccccc1 (centres undefined)	M1 antagonist -3.6 | M1 antag confirm inactive | mGluR4 antag inactive
COc1ccc(S(=O)(=O)N2CCC(O)(c3ccc(Cl)cc3)CC2)cc1	M1 antagonist -3.8 | M1 antag confirm 379 | mGluR4 antag inactive
Cc1onc(-c2ccccc2Cl)c1C(=O)N1CCCc2ccccc21	none
O=C(c1ccc(Cl)cc1)c1cn[nH]c1-c1ccccc1O	none (no result: M1 ag, Her2 expr inh, M1 antagonist, PLAP activator)
O=C(CCS(=O)(=O)c1cccc2nsnc12)N1CCN(Cc2ccc3c(c2)OCO3)CC1	M1 antagonist -2.49 | M1 antag confirm inactive | mGluR4 antag inactive
C/C=C1\COC(C(=O)NCCN2CCCC2)(C(F)(F)F)C=C1C=C1CCCCC1 (centres undefined)	none (no result: M1 ag, Her2 expr inh, M1 antagonist, PLAP activator)
COC(=O)c1cc2sccc2n1Cc1nc(-c2ccc(OC)cc2)oc1C	M1 antagonist -2.63 | M1 antag confirm inactive | mGluR4 antag inactive
O=C(COC(=O)c1cccc(NC(=O)c2ccco2)c1)c1ccc(Br)cc1	none
CC1CCCCN1CCNC(=O)C1CC(=O)N(c2ccc(F)c(Cl)c2)C1 (centres undefined)	M1 antagonist -1.6 | M1 antag confirm inactive | mGluR4 antag inactive
Cc1cc(-c2cccc([N+](=O)[O-])c2)nc2ccc3ccccc3c12	none (no result: M1 ag, Her2 expr inh, M1 antagonist)
CCC(=O)Nc1ccc(NC(=O)CN2CCCC(C)C2)c(Cl)c1 (centres undefined)	M1 antagonist -2.81 | M1 antag confirm inactive | mGluR4 antag inactive
Cc1oc(-c2ccccc2)cc1C(=O)Nc1cccc(C(=O)O)c1	none
CCOC(=O)C(C(=O)OCC)C(Nc1ccc(Br)cc1)c1ccccc1 (centres undefined)	none (no result: M1 ag, Her2 expr inh, M1 antagonist)
CN(C)c1nc2c(c(=O)[nH]c(=O)n2C)n1Cc1ccccc1Br	M1 antagonist -2.89 | M1 antag confirm inactive | mGluR4 antag inactive
COc1ccccc1CNC(=O)CS(=O)Cc1nc(-c2ccccc2C)oc1C (centres undefined)	M1 antagonist -2.68 | M1 antag confirm inactive | mGluR4 antag inactive
Cn1c(=O)[nH]c(=O)c2c1nc(Br)n2Cc1ccccc1F	none
